Screens as filed in PubChem BioAssay.
Compounds with a hit are over-represented: about 9.9% of the library has one in this group of screens.
KB-3-1 tox – kills parental KB-3-1 adenocarcinoma cells; 1.4% of 400,000 active; KB-3-1 viability, CellTiter-Glo ATP luminescence, 72 h; Potency, µM (series often up to 46.1 µM), most hits filed as cytotoxic; also: potency is read from the fitted curve at half-maximal effect; % is scaled to controls: 0 for no effect and ±100 for the full control effect; nearly all actives have a fitted effect of over 60% in size
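Viability of parental KB-3-1 cells, measured by CellTiter-Glo luminescence, followed a 72 h incubation at 37 °C with pinned compounds in phenol-red-free DMEM containing 10% FBS.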
SW480 rerep – induces DNA re-replication in SW480 colon adenocarcinoma cells | SW480 DNA re-replication, Hoechst DNA content imaging, 48 h | Potency, µM (doses to about 46.1 µM), for inactives: at the top dose re-replication activation, most hits filed as activators | 1.8% of 340,000 active; also: potency is read from the fitted curve at half-maximal effect; % of control where 0% means no effect; nearly all actives have a fitted effect of over 55% in size
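Quantitative HTS format with DMSO vehicle controls; 48 hr drug incubation at 37 C, then 40 min Hoechst staining and scanning imager measurement at 405 nm excitation.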
IL1B secr inh – inflammasome signaling inhibition, IL-1 beta readout; THP-1 LPS/ATP IL-1B secretion, AlphaLISA, 16 h; active compounds read low; activity change, % at 57.5 µM; 4.7% of 360,000 active; AID 743279; in the data active = activity change below about -50%; inconclusive = mostly about -30% to -49%; also: % is scaled to controls: 0 for no effect and ±100 for the full control effect
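THP-1 cells pretreated 1 hr with compounds (up to 57.5 uM final), then stimulated with LPS (250 ng/mL final) plus ATP (1.25 mM final); secreted IL-1B measured by AlphaLISA after 16 hr, decreased signal indicating inhibition.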
KB-V1 cytotox – kills drug-selected multidrug resistant KB-V1 cells; KB-V1 MDR cells viability, CellTiter-Glo, 72 h; Potency, µM (doses to about 46.1 µM), hits mostly cytotoxic; 3.4% of 400,000 active; AID 1347076; also: potency is read from the fitted curve at half-maximal effect; % is scaled to controls: 0 for no effect and ±100 for the full control effect; nearly all actives have a fitted effect of over 60% in size
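Cytotoxicity toward P-gp-expressing KB-V1 cells was determined as loss of CellTiter-Glo luminescence after 72 h at 37 degrees C. Compounds were tested in quantitative HTS format across a concentration range, with curves fitted to normalized data.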
MCF10A rerep – induces DNA re-replication in MCF 10a normal breast cells | MCF 10A DNA re-replication, Hoechst nuclear intensity, 48 h | Potency, µM (top dose mostly 46.1 µM), for inactives: top-dose activity, positive = re-replication, actives largely listed as activators | 2.9% of 350,000 active | AID 624296; also: potency is read from the fitted curve at half-maximal effect; % of control where 0% means no effect; nearly all actives have a fitted effect of over 50% in size
The depositor's hits bear a star; i = inactive; ? = inconclusive; · = no result shown; [ ] = another dose, or the depositor's remark. Unless noted, calls follow the shape of the dose curve; as a rule, active = well fitted curve in the direction sought with a large enough effect; inconclusive = small, poorly fitted or top-dose-only effect, or another doubt; inactive = no such curve, though single readings can be large; an effect the other way counts as inactive or inconclusive.

SMILES	KB-3-1 tox	SW480 rerep	IL1B secr inh	KB-V1 cytotox	MCF10A rerep
CC(=O)Nc1ccc(NC(=O)CSc2nnc(-c3ccc4c(c3)OCO4)o2)cc1	i	-22.0%	14.7	i	6.0%
Fc1ccc(-n2nnnc2-c2cnc(-c3cccs3)nc2C(F)(F)F)cc1	?	?	-80.5*	23.1µM*	14.6µM*
CCN(CC)c1ccc(-c2nc3cnccn3c2NC2CCCC2)cc1	?	20.6µM*	?	i	16.4µM*
COc1ccc(N2CCN(C(=S)Nc3ccccc3)CC2)cc1	i	-3.8%	-4.6	i	?
CCCCCCCCN1C(=O)[C@H](CC(=O)N2CCCC2)C[C@@]2(C(=O)OC)CCCCC=C12	i	·	-17.2	?	·
COCc1cc(C)n(CC(=O)NC(C)c2ccccc2)c(=O)c1C#N (stereo not given)	i	0.5%	-9.5	i	10.3%
Cc1ccc2[nH]c(=O)c3cc(C(=O)N(C)c4ccc(C)c(C)c4)sc3c2c1	i	14.6µM*	37.2	i	4.11µM*
CCOc1cc(Br)c(CC(=O)NC2CCCCCC2)cc1OCC	i	1.7%	-5.3	10.3µM*	?
CCOc1ccc(CCNC(=O)c2[nH]c(C)c(C(C)=O)c2C)cc1OCC	i	3.5%	12.2	18.4µM*	0.1%
COc1ccccc1[C@H]1C(c2ccc(F)cc2)=NN(c2ccccc2)[C@@H]1CO	i	3.66µM*	-12.8	i	?
NC(=O)C1CCN(c2nnc(-c3ccc4c(c3)OCCCO4)s2)CC1	i	·	·	i	·
COc1ccc(CNC(=O)CCc2nc3cccnc3n2Cc2ccc(OC)cc2)cc1	i	·	·	i	·
CC(=O)c1c(C)[nH]c(C(=O)N2CCCC(C)C2)c1C (stereo not given)	i	2.31µM*	0.0	i	9.2%
Cc1ccc(NC(=O)c2cc(S(=O)(=O)c3ccccc3)ccc2Cl)cc1	i	-6.3%	11.5	?	-4.7%
COc1ccc(C(=O)Nc2nc(CC(=O)NCCc3ccccc3)cs2)cc1	i	1.5%	-52.3*	?	18.5%
COc1ccc(CNC(=O)C(c2ccc(C)o2)N(Cc2cccs2)C(=O)Cc2cccs2)cc1 (stereo not given)	?	21.0%	?	14.6µM*	?
Cc1cc(C)nc(N/N=C/c2ccc(Cl)cc2)n1	i	3.4%	-23.7	?	?
O=C(CN(Cc1ccccc1F)C(=O)Cn1nnc(-c2cccs2)n1)NC1CCCCC1	i	0.7%	-1.6	i	5.2%
O=c1nc(N/N=C/C=C/c2ccccc2)cn[nH]1	i	?	-2.2	i	24.0%
CCN(CC(=O)NC1CCS(=O)(=O)C1)Cc1nc2c(Br)cc(Br)cc2c(=O)[nH]1 (stereo not given)	i	2.7%	0.0	i	0.7%
CC1=Nc2ccccc2/C1=C/c1c(C)[nH]c2ccccc12	?	10.3µM*	-71.9*	i	0.82µM*
CC(C)(C)OC(=O)N1CCN(C(=O)c2[nH]cnc2C(=O)Nc2ccc(Cl)cc2)CC1	i	-2.0%	-52.2*	i	11.6%
Cn1c(CSCc2ccccc2Cl)nnc1SCC(=O)Nc1nccs1	i	-11.4%	9.6	20.6µM*	12.1%
COc1cccc2sc3cc(NCc4ccc5c(c4)OCO5)ccc3c(=O)c12	i	?	?	?	4.11µM*
FC(F)(F)c1nc(N2CCCC2)ncc1-c1nnnn1-c1ccc(Cl)cc1	?	7.6%	-16.8	14.6µM*	?
COC(=O)c1ccccc1NC(=O)CSc1nnnn1-c1ccc(C)cc1C	i	?	2.2	i	12.6µM*
COc1ccc(OC)c(CCNC(=O)c2ccc3c(c2)N(Cc2ccc(F)cc2)CCS3)c1	?	5.7%	0.0	?	13µM*
COc1ccc(CCn2c(=N)c(C(=O)NCc3ccco3)cc3c(=O)n4ccccc4nc32)cc1OC	i	-1.2%	?	i	5.2%
COc1ccc(NC(=O)C2Cc3c(-c4cccc(C(N)=O)c4)ccnc3O2)cn1 (stereo not given)	?	·	3.4	i	·
Nc1cc(S(=O)(=O)Nc2ccc(Br)cc2)ccc1Cl	i	3.1%	-68.9*	i	1.8%
